Source: PubChem
Shown is part of a subset that was picked to be rich in hits.
p53 reactivation = qHTS assay for re-activators of p53 using a Luc reporter; Potency, µM (series often up to 92.2 µM), without a hit: at the highest dose activity change, positive = activation, actives largely listed as activators; AID 504706, 2011; H1299 p53-A138V BP100-luciferase reporter, luminescence, 24 h; 0.063% of 320,000 active; active means well fitted activation curve with a large enough effect; inconclusive means small, poorly fitted or top-dose-only effect; inactive means no such curve, though single readings can be large or run the other way; further: potency means the concentration at half of the fitted maximal effect; % of control where 0% means no effect; nearly all actives have a fitted effect of over 45% in size
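p53-null H1299 cells stably carrying temperature-sensitive p53-A138V and a BP100-luciferase reporter were pinned with compounds (4-point, 1:5 series) and held 24 hrs at 37 deg C. Luminescence was read 10 min after detection reagent.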
MLL CXXC-DNA inh = qHTS Fluorescence Polarization Assay for Inhibitors of MLL CXXC domain - DNA interaction. Histone-lysine N-methyltransferase 2A (Homo sapiens), Q03164. 0.037% of 290,000 active. MLL-CXXC / FITC-HOXA9 DNA fluorescence polarization. Potency, µM (top dose mostly 115 µM), for inactives: top-dose activity change, negative = inhibition, most hits filed as inhibitors; active means well fitted inhibition curve with a large enough effect in the polarisation, with a control signal flat, not every such curve was filed as active; inconclusive means small, poorly fitted or top-dose-only effect, or effect the other way, or a change in a side signal; inactive means no such curve, though single readings can be large or run the other way; the % refers to the polarisation; further: potency means the concentration at half of the fitted maximal effect
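Purified MLL-CXXC (added from a 7 uM solution) was preincubated 5 min at ambient with pinned compounds in 50 mM Tris-HCl pH 7.5, 50 mM NaCl, 1 mM DTT, 0.05% BSA. Fluorescein-labeled HOX-A9 DNA (50 nM solution) followed, 30 min, then polarization read.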
Menin-MLL TR inh = qHTS Assay for Inhibitors Targeting the Menin-MLL Interaction in MLL Related Leukemias: Competition With Texas Red Labeled MLL-derived Mutant Peptide. 0.23% of 270,000 active. Potency, µM (top dose mostly 61.6 µM), without a hit: at the highest dose FP activity change, negative = inhibition, usual class: inhibitors. Menin + Texas Red MLL mutant peptide, fluorescence polarization. O00255; active means well fitted inhibition curve with a large enough effect in the polarisation, with a control signal flat, not every such curve was filed as active; inconclusive means small, poorly fitted or top-dose-only effect, or effect the other way, or a change in a side signal; inactive means no such curve, though single readings can be large or run the other way; the % refers to the polarisation; further: potency means the concentration at half of the fitted maximal effect; % of control where 0% means no effect
Menin MLL FP FL = qHTS Assay for Inhibitors Targeting the Menin-MLL Interaction in MLL Related Leukemias: Competition With Fluorescein Labeled MLL-derived Peptide | FP activity change, % at 61.4 µM | AID 1766, 2009 | 290,000 tested, under 10 active | Fluorescence polarization, fluorescein-MLL peptide displacement from menin; active means well fitted curve in the direction sought with a large enough effect in the polarisation, not every such curve was filed as active; inconclusive means small, poorly fitted or top-dose-only effect, or effect the other way, or a change in a side signal; inactive means no such curve, though single readings can be large or run the other way; the % refers to the polarisation; further: % of control where 0% means no effect
ClpP mod = qHTS Assay for Activators of ClpP; ATP-dependent Clp protease proteolytic subunit (Bacillus subtilis (strain 168)), P80244; purified B. subtilis ClpP, FRET peptide cleavage, 20 min; Potency, µM (titrated, usually from 57.5 µM), inactives show at the top dose activity change, negative = active; 1.9% of 340,000 active; AID 651965, 2013; active means well fitted falling curve with a large enough effect; inconclusive means small, poorly fitted or top-dose-only effect; inactive means no such curve, though single readings can be large or run the other way; further: potency means the concentration at half of the fitted maximal effect; the source files actives as falling curves though it sought activators and does not explain the sign; nearly all actives have a fitted effect of over 65% in size
Target sequence (P80244 whole entry, looked up): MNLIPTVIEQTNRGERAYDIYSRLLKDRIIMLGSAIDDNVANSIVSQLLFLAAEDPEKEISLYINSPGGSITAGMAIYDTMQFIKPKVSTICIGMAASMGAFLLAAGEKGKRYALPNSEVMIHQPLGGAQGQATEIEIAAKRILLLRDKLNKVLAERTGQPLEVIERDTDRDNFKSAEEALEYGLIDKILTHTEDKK
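ClpP 10 microg/mL final, pH 8 Tris/KCl buffer with BSA, glycerol, Tween-20; compound pinned in; FRET-FV substrate; RT 20 min; Ex320/Em430; ΔFRET vs ADEP 5.8 microM, DMSO, no enzyme.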
An asterisk follows results filed as active; ? = inconclusive; . = no result shown; [ ] = remark or other dose.

SMILES	p53 reactivation	MLL CXXC-DNA inh	Menin-MLL TR inh	Menin MLL FP FL	ClpP mod
Cc1ccc2c(c1)-c1cc(C)nn1C(c1ccc3c(c1)OCO3)N2 (stereo not given)	-3.0%	3.6%	17.5%	0.8	12.6µM*
CCCN1CNc2c(c(=O)[nH]c(=S)n2CCC(C)(C)C)C1	.	.	.	.	-4.6%
Cc1c(NC(=O)COC(=O)c2ccc[nH]c2=O)c(=O)n(-c2ccccc2)n1C	-5.9%	-2.3%	-1.4%	-0.7	17.8µM*
COc1ccc(OC)c(N=c2oc3cc(O)ccc3cc2C(N)=O)c1	?	24.2%	-8.4%	8.3	28.2µM*
CCOC(=O)c1sc(C)c2c1NC(C)(c1cccs1)NC2=O (stereo not given)	-12.1%	5.1%	-10.5%	2.3	28.2µM*
O=C(O)C(O)c1ccccc1 (stereo not given)	4.0%	2.5%	11.5%	-5.2	-0.8%
CCCCN(C)C(=O)CCCCn1c(=O)[nH]c2cc(OCC)c(OCC)cc2c1=O	-9.4%	-4.3%	?	4.5	35.5µM*
CN1CCN(C2=C(Cl)C(=O)N(Cc3ccccc3)C2=O)CC1	20µM*	-5.1%	5.0%	-4.1	0.5%
N#Cc1sc2nc(-c3cccs3)cc(-c3ccc(Cl)cc3)c2c1N	-4.8%	-9.7%	25.1µM*	?	-6.1%
C/C(N)=C(/C#N)C(=O)CSc1ccc2c(c1)OCCO2	39.8µM*	8.5%	-14.8%	-0.9	-2.0%
O=C(COC(=O)c1ccc2[nH]c3c(c2c1)CCCC3)Nc1ccccc1Cl	2.5%	-0.1%	5.7%	0.5	2.6%
CCCC(=O)Nc1sc2c(c1C#N)CCCC2	?	11.7%	-11.6%	-1.8	-0.2%
Cc1ccccc1CN1c2ccccc2-c2nc(SCC(=O)NCc3ccccc3)ncc2S1(=O)=O	.	.	.	.	31.6µM*
Cc1cc2ccccc2c(=O)n1CC(=O)N1CCN(c2cccc(Cl)c2)CC1	5.7%	28.7%	-13.4%	-0.6	-27.3%
OCc1cn(-c2ccccc2)nc1-c1ccc2c(c1)OCCO2	?	-0.6%	.	3.8	28.2µM*
O=C(Nc1ccc(Cl)cc1Cl)c1cnn2c1NC(=C1CC1)C=C2C(F)F	.	.	.	.	-0.6%
C=CCNc1oc(-c2cccc3ccccc23)nc1C#N	3.4%	5.3%	23.0%	6.6	3.16µM*
CCc1cccc2c(-c3ccccc3)c3c(nc12)OCC3	.	.	-14.8%	-3.6	.
CC(C)Oc1ccc(-c2nc(-c3cccnc3)no2)cc1	.	.	.	.	-4.0%
Clc1ccc(CSc2nccn2Cc2ccccc2)cc1	-0.3%	0.9%	33.0%	-1.1	-2.8%
CN1CCC(=O)N(C(CSc2ccc(Br)cc2)c2ccccc2)CC1 (stereo not given)	.	.	-12.2%	0.5	.
COC(=O)c1coc(-c2ccc(OC)cc2)c1C(=O)OC	10.3%	2.4%	-13.2%	-2.0	31.6µM*
O=C(NC(=S)Nc1ccccc1)C1CCCCC1	-7.6%	0.7%	.	.	-0.1%
COCCOC(=O)c1sc2nc[nH]c(=O)c2c1C	-3.0%	-0.7%	-0.7%	-8.9	.
Cc1noc(C)c1S(=O)(=O)N1CCc2nc(-c3ccccc3)c3c(c2C1)CO[C@@H](C)C3	.	.	-3.9%[11.7 µM]	4.3[11.7 µM]	.
SMILES	p53 reactivation	MLL CXXC-DNA inh	Menin-MLL TR inh	Menin MLL FP FL	ClpP mod
COC(=O)c1cc(NC(=O)CSC2=NCCS2)cc(C(=O)OC)c1	14.3%	-8.6%	7.0%	3.2	25.1µM*
CC1=Nc2cc(C(=O)NCCc3ccc(Cl)cc3)ccc2Sc2c(C)ccc(C)c21	.	.	.	.	1.3%
Cc1cc(C)c(NC(=S)N(CCN(C)C)C(C)c2cccnc2)c(C)c1 (stereo not given)	-1.8%	-10.5%	-11.9%	-0.7	15.8µM*
COc1ccc(-c2ccc(C(=O)Nc3ccc4c(c3)OCO4)c3occc23)c(C)c1	.	.	.	.	31.6µM*
CC(C)C[C@H](NC(=O)[C@H](Cc1ccccc1)NC(=O)CNC(=O)[C@H](CCC(=O)O)NC(=O)[C@H](CCCNC(=N)N)NC(=O)[C@H](C)NC(=O)[C@H](C)NC(=O)[C@@H](N)CC(=O)O)C(=O)N[C@@H](CC(=O)O)C(=O)N[C@H](C(=O)N[C@@H](CC(C)C)C(=O)N[C@H](C(=O)N[C@H](C(=O)N[C@@H](CC(C)C)C(=O)N[C@@H](Cc1cnc[nH]1)C(=O)N[C@@H](CCCNC(=N)N)C(=O)N[C@@H](C)C(=O)NCC(=O)N[C@@H](C)C(=O)N[C@@H](CCCNC(=N)N)C(=O)O)C(C)C)C(C)C)[C@@H](C)O	.	.	7.2%	-2.5	.
Cc1cc(C)cc(NC(=O)CCS(=O)(=O)c2cccc3nsnc23)c1	.	.	.	.	-0.8%
O=C(O)CCc1ccc(-c2cccs2)n1CC1CCCO1 (stereo not given)	7.2%	2.0%	16.3%	0.2	25.1µM*
O=C(CS(=O)CC(=O)Nc1ccc(Cl)cc1)NCC1OCCc2ccccc21 (stereo not given)	-3.3%	-3.9%	-15.7%	0.5	11.2µM*
CCN(c1ccccc1)S(=O)(=O)c1ccc(OCc2c(C)noc2C)cc1	3.6%	1.6%	-9.0%	3.8	0.4%
O=C1CC(N2CCC(O)CC2)C(=O)N1c1ccc(Br)cc1 (stereo not given)	-0.4%	-10.1%	8.5%	-0.6	-5.0%
COc1ccc2[nH]c(=O)c(CN(CCN(C)C)C(=O)NCc3ccccc3)cc2c1	-1.7%	-4.1%	3.3%	3.1	25.1µM*
O=C(NNC(=O)C1CC1c1ccccc1)Nc1ccccc1 (stereo not given)	-3.1%	-1.1%	-13.8%	3.4	28.2µM*
CCOc1ccccc1CNC(=O)Cn1nc(C)c2nn(-c3ccc(Cl)cc3)c(C)c2c1=O	.	.	.	.	6.3%
COc1cccc(NC(=O)Cc2ccccc2)c1	1.7%	-1.1%	-7.2%	-1.9	0.3%
Cc1cc(C)cc(OCC(=O)N(Cc2ccc(N(C)C)cc2)C2CCS(=O)(=O)C2)c1 (stereo not given)	-4.7%	-8.9%	.	8.0	22.4µM*
CC(C)CNc1ncnc2c1sc1nc(N3CCOCC3)c3c(c12)CC(C)(C)OC3	12.2%	-4.8%	-4.6%	3.6	6.31µM*
CCCc1c(O)c2ccccc2[nH]c1=O	-5.7%	4.0%	3.9%	4.7	14.1µM*
CCOc1ccc2[nH]c(C)c(CN3CCN(CC)CC3)c(=O)c2c1	-4.2%	3.6%	-15.9%	2.7	15.8µM*
CC(=O)Nc1cccc(NC(=O)CSc2nc(=O)n(CCCN3CCOCC3)c3c2CCC3)c1	1.7%	.	.	.	28.2µM*
O=[N+]([O-])c1ccc(NCCNCCOc2nonc2-c2ccccc2)c([N+](=O)[O-])c1	1.8%	2.0%	?	-0.3	15.8µM*
Nc1ccccc1-c1ccccc1N	-1.2%	1.6%	-1.4%	4.4	7.94µM*
CC12CCC=CC1C(c1ccc(/C=C/c3ccccc3)cc1F)N(Cc1ccccc1)C2=O (stereo not given)	.	.	-11.4%	-5.3	.
Cc1c(Cl)cccc1-c1ccc(/C=C(\C#N)c2nc3ccccc3[nH]2)o1	.	.	.	.	-1.2%
COc1ccccc1NC(C)C(=O)c1c[nH]c2ccccc12 (stereo not given)	.	.	.	.	0.2%
COC(=O)C/C=C/C(C)C(OCc1cccc(Br)c1)C(C)C(OC)C1CCCCC1 (stereo not given)	.	.	-7.9%[11.7 µM]	4.8[11.7 µM]	.
